According to the OligoGym collection:

What follows are sequences tested against FABP9 (assay: pooled miR-30 sensor sort-seq; sequence = guide strand). Conditions: shRNA.
Further: reference of the scale not given here.

| Sequence | sensor-assay potency score (higher = more potent) |
| --- | --- |
| TTAGTGTCCTGGAAAGAACTTT | -0.461 |
| TTACTTTCCGGTTGTCTGCTGT | -0.00906 |
| TTGATTGTTGTCTCTTTGCCAA | -0.728 |
| TATGGTGCTCTTTACTTTCCGG | -0.345 |
| AACACTAATAGTTACTGTCGGT | -0.48 |
| TTTACTTTCCGGTTGTCTGCTG | 0.767 |
| TTTTGGACGTGAATCATTGAGC | -0.43 |

What follows are sequences tested against FAM103A1 in the same assay as above. Conditions: shRNA.

| Sequence | sensor-assay potency score (higher = more potent) |
| --- | --- |
| TTTCTGTGAATCTACTAGCAAA | -1.27 |
| TGTCTGTTGTCTTGCAACCGAT | -1.2 |
| TTTTCTGTGAATCTACTAGCAA | -0.323 |
| TACTAGCAAACATCTCTTCAAA | -1.05 |
| ATAATGTCCATATTGCTGGGGA | -0.0469 |
| ATCTACTAGCAAACATCTCTTC | -0.234 |
| TCTACTAGCAAACATCTCTTCA | -0.435 |
| TTGTCTTGCAACCGATTGCCTC | -1.09 |
| AACATCTCTTCAAACTTTGGAA | -0.553 |
| TTCTTGTCTGTGTTGCGGGTAG | -0.368 |
| TTGTCATTTTCTGTGAATCTAC | -0.838 |

What follows are sequences tested against FAM111A in the same assay as above. Conditions: shRNA.

| Sequence | sensor-assay potency score (higher = more potent) |
| --- | --- |
| TTGAGAGCCATATATAAGCTAC | -0.708 |
| TTACATTTTTCATTGACTGAGT | -0.373 |
| TTCTAATTCATCAACTGGCTGG | 0.174 |
| TATGTGGTTATCTTCCTTCTGC | -0.217 |
| TATCTCTTTTCTGACAGCCTGG | -0.766 |
| TTGTTCTCTCAACACACAGGTG | -0.868 |
| TACTCTTTGATTCCTTCTGTGC | -0.506 |
| TTTGAGATCATTTCTAATCAAG | -0.737 |
| TTTCCAATCATCATTCTCCAGA | -0.625 |
| TCTTTTCTCAACCTCAACCTGA | -0.463 |
| TTTCCTTGTCTTTTAGCTCTTC | 0.0612 |
| TTCATATCTTGGTTTCTCCTGT | 0.306 |

The sequences below were run against FAM113A in the same assay as above. Conditions: shRNA.

| Sequence | sensor-assay potency score (higher = more potent) |
| --- | --- |
| TTCCAGAACATCCTCAAGGTAC | -0.46 |
| TTGTTGTGTAGCAGCTGCTGGA | -0.714 |
| TAGCACTGTAGAAGTTCCCTTC | 0.54 |
| TTTCTGGAGCAAGAGCACCAGG | -1.16 |
| TTGAGCAGCGACCATATCTGGA | -0.708 |
| TGGAAGTGGACCATGTCGCTTC | -0.111 |
| TTCAACCACATCCCGCCGCAGG | -1.27 |
| TAGCTCTCCATTGAGCAGCGAC | -1.09 |
| TTGATGATCACCAGGTCCGGGG | -0.983 |
| TCTCTCTGAGTGTCTGAGCCGC | -0.879 |
